This passage reports survival results from PubChem BioAssay AID463173 (ICCB-Longwood Screening Facility, Harvard Medical School, 2010).

The whole screen tested about 52,000 compounds, of which about 4,300 (8.3%) were called active. Cut-off read from the data, not from the text of the source: active = survival mostly below about 52% (no sharp cut-off); inactive = mostly above about 56%. Many of the other results were omitted from the sample, so actives are more common in it than they were.

The assay has as its system DeltatarO mutant. Nature of the assay: growth inhibition of S. aureus wild type versus tarO mutant, primary screen, teichoic acid synthesis inhibitors, RN4220, OD600 (AID 463173). Particulars: OD600, 18 h, active compounds read low, screened at 18.75 µg/mL (by protocol).
Take `O=C(Nc1cccc(C(=O)OCc2cc(=O)n3c4c(sc3n2)CCCC4)c1)c1ccccc1`: the survival was 102% (inactive).

For `Cc1ccccc1NC(=O)CSc1nc2nccnc2c(=O)n1CCc1c[nH]c2ccccc12`, the survival is 40% (active).

With `CCOc1ccccc1N(C)C(=O)NCc1noc2ccccc12`, the survival is 108% (inactive).

Turning to `N#Cc1nc(-c2ccc(COc3ccccc3)o2)oc1N1CCCCC1`, the survival is 48% (inactive).

`O=c1c(=O)n(-c2ccccc2)ccn1Cc1c(F)cccc1Cl`: the survival was 44% (active).

On to `CCOC(=O)c1c(NC(=O)/C=C/c2ccc(Cl)cc2)sc2c1CCC(C)C2` (stereo not given), for which the survival is 44% (active).

Consider `Cc1ccc(C)c(CN2C(=O)C(O)(c3c(C)[nH]c4ccccc34)c3ccccc32)c1` (stereo not given), for which the survival is 51% (inactive).

Take `Cc1ccc(NC(=O)CCCn2c(=O)c3cccn3c3cccnc32)cc1C`: the survival was 79% (inactive).

As for `O=C(CSc1nc2ncccc2[nH]1)Nc1cc(F)ccc1F`, the survival is 86% (inactive).

In the case of `Cc1ccc(NC(=O)Cn2c(=O)n(Cc3ccco3)c(=O)c3ccccc32)cc1`, the survival is 78% (inactive).

Regarding `Cc1ccc(Cl)cc1NC(=O)CCC(=O)NCc1ccco1`, the survival is 74% (inactive).

On to `COc1ccc(/C=C/C(=O)Nc2nc3n(n2)C(c2ccccc2)C=C(c2ccc(Cl)cc2)N3)cc1` (stereo not given), for which the survival is 77% (inactive).

Consider `CCOc1ccccc1C1CC(=O)Nc2c1c(=O)n(C)c1ncnn21` (stereo not given), for which the survival was 164% (inactive).

`CC1CCc2nc3ncn(Cc4cccc(F)c4)c(=O)c3cc2C1` (stereo not given): the survival is 102% (inactive).

Turning to `CCC(C)NC(=O)c1nn(-c2ccc(C)cc2)nc1CO` (stereo not given), the survival is 94% (inactive).

For the molecule `c1ccc(Nc2nc(N3CCCCC3)nc(N3CCCCC3)n2)cc1`, the survival was 106% (inactive).

For the molecule `Cc1cc(C)cc(N2CCn3c2nc2c3c(=O)n(CCc3ccccc3)c(=O)n2C)c1`, the survival was 89% (inactive).

On to `C=CCc1cccc2cc(C(=O)Nc3ccc(F)cc3)c(=O)oc12`, for which the survival is 44% (active).

Regarding `CCSc1nnc2c(n1)OC(c1ccc(OC)cc1OC)N(C(C)=O)c1ccccc1-2` (stereo not given), the survival is 58% (active).

With `CCCCNC(=O)c1cnn2c(C)c(Cc3c(F)cccc3Cl)c(C)nc12`, the survival is 135% (inactive).

Take `O=C(O)CCc1ccco1`: the survival is 98% (inactive).

On to `COc1cc(NC(=O)CSc2nc(-c3ccc(C(C)C)cc3)no2)cc(OC)c1`, for which the survival is 91% (inactive).

Take `Cc1cc(C)c2nc(C)cc(Nc3cccc(C(=O)O)c3)c2c1`: the survival is 70% (inactive).

On to `Cc1cc2oc(C(=O)Nc3sc4c(c3C(=O)NCc3ccco3)CCC4)cc(=O)c2cc1C`, for which the survival was 38% (active).

As for `CCCOc1ccc(C(=O)Nc2cc(-c3nc4ccccc4[nH]3)ccc2C)cc1`, the survival is 44% (active).

For the molecule `Cc1cc(C)c(NC(=O)c2cc(S(=O)(=O)NCCC3=CCCCC3)ccc2F)c(C)c1`, the survival is 85% (inactive).

On to `CCCCCNC(=O)c1ccc2c(c1)nc(C)n2-c1cccc(C)c1`, for which the survival was 0% (active).

As to `CCC1Oc2ccccc2N(CC(=O)NCc2ccc(C)cc2)C1=O` (stereo not given), the survival was 78% (inactive).

With `Cc1ccc(CNC(=O)c2cc3c(=O)n(Cc4ccco4)ccc3nc2C)cc1`, the survival was 87% (inactive).

As for `CCN(CC)C(=O)c1cc(-c2ccc(Cl)cc2)on1`, the survival was 36% (active).

With `CCOC(=O)c1cc2c(=O)n3ccccc3nc2n(CC2CCCO2)c1=NC(=O)c1ccccc1Br` (stereo not given), the survival is 47% (active).

On to `Cc1nc(C)c(-c2ccc(SCC(=O)Nc3ccc(F)c(F)c3)nn2)s1`, for which the survival is 102% (inactive).

`CCC1Oc2ccc(C)cc2N(CC(=O)NCc2ccc(F)cc2)C1=O` (stereo not given): the survival was 70% (inactive).

Consider `CCSc1nc2n(n1)C(c1ccc(C(=O)O)cc1)C(C(=O)Nc1ccccc1C)=C(C)N2` (stereo not given), for which the survival is 84% (inactive).

Turning to `COc1ccc(-c2noc(-c3ccc(NC4CCCC4)c([N+](=O)[O-])c3)n2)cc1OC`, the survival was 55% (inactive).

With `CCN(CCCNC(=O)CSc1cc(=O)n(CC)c2ccccc12)c1ccccc1`, the survival was 53% (inactive).

Consider `Cc1ccc(NC(=O)C(Cc2ccccc2)n2cccc2)c(C)c1` (stereo not given), for which the survival was 67% (inactive).

As to `Cc1ccc2cc(CN(CC3CCCO3)C(=O)C3CCC3)c3nnnn3c2c1` (stereo not given), the survival is 95% (inactive).

Regarding `CC(=O)Nc1ccccc1-c1nc2ccccc2n(C(C)C(=O)Nc2ccccc2C(F)(F)F)c1=O` (stereo not given), the survival was 98% (inactive).

As for `CCOC(=O)c1c(NC(=O)CCCOc2ccccc2C)sc2c1CCC(C)C2` (stereo not given), the survival was 16% (active).

In the case of `O=C(CSc1nccn1Cc1ccc(Cl)cc1)Nc1nc2ccccc2s1`, the survival was 32% (active).

On to `COc1cc2[nH]c(=O)c(C(=O)NC3CCCC3)c(O)c2cc1OC`, for which the survival is 98% (inactive).

In the case of `CC(=O)N1CCCc2ccc(NS(=O)(=O)c3cccc(Cl)c3)cc21`, the survival is 80% (inactive).

`Cc1ccc(Cl)cc1N1CCN(C(=O)c2cn(C)c3ccc(S(=O)(=O)N4CCCC4)cc3c2=O)CC1`: the survival is 124% (inactive).

In the case of `CCc1ccc(-c2cc(C)no2)cc1S(=O)(=O)Nc1ccc(C)cn1`, the survival is 55% (inactive).

Take `CCOc1ccc(NC(=O)c2cc3cc4cc(OC)ccc4nc3s2)cc1`: the survival is 82% (inactive).

Regarding `CC(C)(C)c1ccc(OCC(=O)Nc2ccc(C(=O)OC3CCCCC3)cc2)cc1`, the survival was 71% (inactive).

Take `CC(C)NS(=O)(=O)c1ccc(OCC(=O)N2CCN(c3cccc(Cl)c3)CC2)cc1`: the survival was 95% (inactive).

In the case of `COc1ccc(NC(=O)CCNS(=O)(=O)c2cccc3nsnc23)cc1OC`, the survival is 65% (inactive).

As for `CCN(c1cccc(C)c1)S(=O)(=O)c1nnc(NC(=O)C2CCCCC2)s1`, the survival is 71% (inactive).

Take `CCCCNc1nc(Oc2ccc(=O)n(C)n2)nc(N2CCOCC2)n1`: the survival was 81% (inactive).

`COc1ccc(CNC(=O)c2ccc3c(c2)N(Cc2ccccc2)C(=O)c2ccccc2S3(=O)=O)cc1`: the survival is 83% (inactive).

On to `CCC(=O)Nc1sc2c(c1C(=O)Nc1ccc(Br)cc1)CCCCC2`, for which the survival is 135% (inactive).

Take `COc1ccc(OCC(=O)OCc2cc(=O)n3nc(-c4cccs4)sc3n2)cc1`: the survival was 94% (inactive).

As to `COc1ccc(-n2c(/C=C/c3cccc4ccccc34)nc3ccccc3c2=O)cc1Cl`, the survival was 78% (inactive).

On to `Cc1cc(C)cc(NC(=O)NCc2noc3ccccc23)c1`, for which the survival is 52% (inactive).

As to `COc1cccc(-c2cc(C(=O)N3CCN(c4ccccc4OC)CC3)no2)c1`, the survival was -4% (active).

As to `CCc1ccc(-c2nc(CSCC(=O)N3CCN(c4ccc(F)cc4)CC3)c(C)o2)cc1`, the survival was 73% (inactive).

Take `O=C(CSc1nc(-c2ccc(F)cc2)cc(C(F)(F)F)n1)NCc1ccccc1`: the survival is 62% (inactive).

`CCCCN(C)CCCNC(=O)C1CCN(S(=O)(=O)CC)CC1`: the survival was 108% (inactive).

As to `CCOc1ccc(OCC)c(NS(=O)(=O)c2c(C(=O)N3CCCCCC3)c(C)n(C)c2C)c1`, the survival is 76% (inactive).

For `CCCCOc1ccccc1NC(=O)Cn1c(-c2cncs2)nc2ccccc21`, the survival is 49% (active).

As for `Cc1cc(C)n2nc(-c3ccc(Cl)cc3)nc2n1`, the survival is 76% (inactive).

On to `CCOC(=O)C1CCC(CN(Cc2ccc(OC)cc2)S(=O)(=O)c2ccc(F)c(C(=O)Nc3c(C)cccc3C)c2)CC1` (stereo not given), for which the survival is 83% (inactive).

On to `CC(NC(=O)CCn1c(=O)c2cccn2c2ccc(F)cc21)c1ccccc1` (stereo not given), for which the survival was 59% (inactive).

Take `Cc1cc(Cl)nc(-c2ccccc2)n1`: the survival is 91% (inactive).

Regarding `Cc1cccc(NC(=O)Cn2cc(C(=O)C3CCCCC3)c3ccccc32)c1C`, the survival is 63% (inactive).

Turning to `O=C(Nc1ccc(O)c(-c2nc3ccccc3o2)c1)c1ccco1`, the survival is 71% (inactive).

Turning to `Cn1c(C(=O)NCc2cccc(Cl)c2)cc2oc3ccccc3c21`, the survival is 85% (inactive).

Take `CCOc1ccccc1N1CC(c2nc3ccccc3n2CCCOc2ccccc2OC)CC1=O` (stereo not given): the survival is 76% (inactive).

With `Cc1nc2sc(C(=O)N(C)c3ccccc3)c(NC(=O)c3ccccc3Cl)c2c(C)c1C`, the survival was 57% (inactive).

Turning to `O=C(NCCCN1CCCCC1)c1[nH]c2ccccc2c1Sc1ccc(Cl)cc1`, the survival was 7% (active).

As for `COc1ccc(OC)c(CNC(=O)CSc2c3c(nc4cc(Cl)ccc24)CCCC3)c1`, the survival is 68% (inactive).

With `COc1ccc(CCNC(=O)Cn2c(-c3cccs3)cc3cc(F)ccc32)cc1OC`, the survival is 83% (inactive).

Consider `Cc1cc(C)cc(NC(=O)CCCn2c3ccccc3c(=O)c3ccccc32)c1`, for which the survival was 42% (active).

As to `CCOc1ccc(NC2SC(=O)N(Cc3ccccc3)C2=O)cc1` (stereo not given), the survival was 42% (active).

In the case of `COc1ccccc1C(=O)Nc1cc2c(cc1N1CCOCC1)n(C)c(=O)n2C`, the survival is 136% (inactive).

In the case of `COc1ccc(-c2nc(C(N)=O)c3c(n2)n(-c2ccccc2OC)c(=O)n3C)c(OC)c1`, the survival was 82% (inactive).

Turning to `CCCNC(=O)c1cc(-c2ccccc2)on1`, the survival was 95% (inactive).

Take `Cc1ccc(C)c(NC(=O)c2nc(S(=O)(=O)Cc3ccc(F)cc3)ncc2Cl)c1`: the survival is 99% (inactive).

As to `COC(=O)c1ccc(C2Nc3c(C)cccc3-c3cc(C)nn32)cc1` (stereo not given), the survival was 74% (inactive).

Regarding `CCCSc1ncc(Cl)c(C(=O)Nc2c(C(=O)c3ccc(F)cc3)oc3ccccc23)n1`, the survival is 44% (active).

With `CCCCc1nn2c(=O)cc(COC(=O)c3ccc(NC(=O)C4CCCCC4)cc3)nc2s1`, the survival was 91% (inactive).

For `O=C(c1ccc(F)cc1)n1nc(-c2cccnc2)nc1NCc1ccc(F)cc1`, the survival is 73% (inactive).

Turning to `Cc1ccc(CNC(=O)CSC2=Nc3ccccc3C3=NC(C)C(=O)N23)cc1` (stereo not given), the survival was 71% (inactive).

As to `CCc1ccc(NC(=O)NCCc2c(C)nn(C)c2C)cc1`, the survival was 72% (inactive).

In the case of `Cc1ccc(-c2nc3sccn3c2Nc2ccccc2C)cc1`, the survival is 48% (inactive).

Regarding `CCCCOc1cccc(C(=O)N(Cc2ccc(N(C)C)cc2)C2CCS(=O)(=O)C2)c1` (stereo not given), the survival is 56% (inactive).

`Cc1cccc(NC(=O)CSc2cn(CC(=O)N3CCCC3)c3ccccc23)c1C`: the survival was 99% (inactive).

Turning to `CCc1ccc(S(=O)(=O)c2cn(C)c3cc(N4CCOCC4)c(F)cc3c2=O)cc1`, the survival was 90% (inactive).
